# The panel holds about 83,000 compounds, 20% with a hit somewhere; the sample as a whole holds those more often.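 Interpretation: 100, growth as untreated; towards 0, rising growth inhibition; 0, no net growth; 0 to -100, cell death. Compounds scoring below 10 were considered active.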 A number with no mark means an inactive call. Active and inactive are the calls of the source.
# Tested on: SR leukemia
# Assay: NCI-60 one-dose screen, 48 h (100 = growth as untreated, 0 = no growth, -100 = all killed)
# Settings: 10 µM unless noted
row,SMILES,growth
1,COC(=O)[C@@H](C)C[C@H](Cc1ccccc1)NC(=O)c1nc([C@@H](C[C@H](C(C)C)N(C)C(=O)[C@@H](NC(=O)[C@H]2CCCCN2C)C(C)C)OC(C)=O)sc1C(C)C,3.18% (active)
2,CCCC(C)C1(CC)C(=O)NC(=O)N(C)C1=O (stereo unspecified),95%
3,COc1ccc(C(O)(C(=O)O)c2ccc(OC)cc2)cc1,102%
4,Nc1c(F)cc(-c2nc3cc(F)ccc3[se]2)cc1F,20.6%
5,CC(=O)O[C@@H]1CC[C@]2(C)[C@H]3CC[C@]4(C)C(=O)CC[C@H]4[C@@H]3C[C@@H]3SC(N)=N[C@@]32C1,31.7%
6,CCCCNC(c1ccc(Cl)cc1)C(O)c1ccc(Cl)cc1 (stereo unspecified),-34.2% (active)
7,CCOC(=O)[C@@H](C)C[C@H](Cc1ccccc1)NC(=O)c1csc([C@@H](C[C@H](C(C)C)N(C)C(=O)[C@H](CC)NC(=O)[C@H]2CCCCN2C)OC(C)=O)n1,6.66% (active)
8,ClC1=C(Cl)C(Cl)(C2(Cl)C(Cl)=C(Cl)C(Cl)=C2Cl)C(Cl)=C1Cl,-25.3% (active)
9,CN[C@@]1(c2ccccc2Cl)CCCC[C@@H]1NCC1CCCO1 (stereo partly specified),95.2%
10,COc1cc2c(cc1OCc1ccccc1)C(CC(C)C)=[N+](C)CC2,89.9%
11,CC(=O)O[C@H]1CC[C@H]2[C@@H]3CC=C4c5nc(-c6ccccc6)sc5CC[C@]4(C)[C@H]3CC[C@]12C,8.39% (active)
12,COc1ccc(/C=C\c2cc(OC)c(OC)c(OC)c2)cc1OCC(=O)Nc1nc2ccc(OC(F)(F)F)cc2s1,31.5%
13,CC(C)(C)C(=O)OCOP(=O)(NCc1ccccc1)C1CCCN(O)C1=O (stereo unspecified),9.38% (active)
14,CC(=O)Nc1ccc(NC(=O)c2ccc([As](O)O)cc2)cc1,73.8%
15,O[C@H](CN1CC1)[C@@H](O)CN1CC1,16.9%
16,Cc1cc(C)c(CBr)c(C)c1,107%

row,SMILES,growth
1,CC12CCC3C(CCC4=CC(=O)CCC43CF)C1CCC2=O (stereo unspecified),119%
2,C=C1[C@@H](C)[C@H]2[C@H](Cc3ccccc3)NC(=O)[C@]23[C@@H](O)/C=C/[C@@](C)(O)C(=O)[C@@H](C)C/C=C/[C@H]3[C@@H]1O,64.3%
3,NC(=O)C(Br)c1ccccc1 (stereo unspecified),46.1%
4,CCC(=O)Nc1ccc(Cl)c(Cl)c1,95.5%
5,CC[C@H](C)[C@@H]1OC(=O)C(C)(C)[C@H](O)[C@H](Cc2ccccc2)OC(=O)[C@H](C(C)C)OC(=O)[C@@H](NC(=O)c2cccc(NC=O)c2O)[C@@H](C)OC1=O,43.3%
6,NC(=S)c1cn(C2OC(CO)C(O)C2O)c2ncnc(N)c12 (stereo unspecified),-50.4% (active)
7,Nc1ncnc2n[nH]nc12,63.1%
8,COc1cc(/C=C/[N+](=O)[O-])cc(OC)c1,-12.3% (active)
9,Clc1cccc(NCOOC2(OOCNc3cccc(Cl)c3)CCCCCC2)c1,5.27% (active)
10,Brc1ccc2c(c1)c(-c1nc(-c3c[nH]c4ncccc34)cs1)cn2CCN1CCOCC1,59.7%
11,O=C1C(Cl)=C(N2CCOCC2)C(=O)c2ccccc21,-37.1% (active)
12,CC1=C(CCCNS(C)(=O)=O)C2=C(C)C3(CC3)[C@@](C)(O)C(=O)C2=C1,92.8%
13,CCN(CCO)C(Cc1ccccc1)c1ccccc1 (stereo unspecified),116%
14,CCCCC1(CCC)C(=O)NC(=S)NC1=O,126%
15,CC[C@H](C)[C@H](NC(=O)[C@H]1CCCCN1C)C(=O)N(C)[C@H](CC(=O)c1nc(C(=O)N[C@@H](Cc2ccccc2)C[C@H](C)C(=O)O)cs1)C(C)C,27.8%

# Tested on: RPMI-8226 leukemia
# Assay: as above
# Settings: 10 µM unless noted
row,SMILES,growth
1,CCOC(=O)CCC(NC(=O)C(Cc1ccc(N(CCCl)CCCl)cc1)NC=O)C(=O)OCC (stereo unspecified),30.6%
2,COC(=O)[C@@H](C)C[C@H](Cc1ccccc1)NC(=O)c1nc([C@@H](C[C@H](C(C)C)N(C)C(=O)[C@@H](NC(=O)[C@H]2CCCCN2C)C(C)C)OC(C)=O)sc1C(C)C,20.5%
3,CCCC(C)C1(CC)C(=O)NC(=O)N(C)C1=O (stereo unspecified),103%
4,C=CCCCCCCCCC(=O)[O-].C=CCCCCCCCCC(=O)[O-].[Zn+2],95.2%
5,COc1ccc(C(O)(C(=O)O)c2ccc(OC)cc2)cc1,78.2%
6,Nc1c(F)cc(-c2nc3cc(F)ccc3[se]2)cc1F,48.8%
7,CC(=O)O[C@@H]1CC[C@]2(C)[C@H]3CC[C@]4(C)C(=O)CC[C@H]4[C@@H]3C[C@@H]3SC(N)=N[C@@]32C1,48.4%
8,N#CC1(C#N)C(c2ccc(N(CCCl)CCCl)cc2)OC23CCCCC2C1(C#N)C(=N)O3 (stereo unspecified),96.2%
9,CCCCNC(c1ccc(Cl)cc1)C(O)c1ccc(Cl)cc1 (stereo unspecified),-15.1% (active)
10,CCOC(=O)[C@@H](C)C[C@H](Cc1ccccc1)NC(=O)c1csc([C@@H](C[C@H](C(C)C)N(C)C(=O)[C@H](CC)NC(=O)[C@H]2CCCCN2C)OC(C)=O)n1,19.2%
11,C[Se]C(=O)c1ccccc1OC(C)=O,88.6%
12,ClC1=C(Cl)C(Cl)(C2(Cl)C(Cl)=C(Cl)C(Cl)=C2Cl)C(Cl)=C1Cl,-37.8% (active)
13,CN[C@@]1(c2ccccc2Cl)CCCC[C@@H]1NCC1CCCO1 (stereo partly specified),104%
14,COc1cc2c(cc1OCc1ccccc1)C(CC(C)C)=[N+](C)CC2,56.4%
15,CC(=O)O[C@H]1CC[C@H]2[C@@H]3CC=C4c5nc(-c6ccccc6)sc5CC[C@]4(C)[C@H]3CC[C@]12C,-37.3% (active)
16,N#CC1(c2ccccc2)CCN(Cc2ccccc2)CC1,77%
17,COc1ccc(/C=C\c2cc(OC)c(OC)c(OC)c2)cc1OCC(=O)Nc1nc2ccc(OC(F)(F)F)cc2s1,22.8%
18,CC(=O)Nc1ccc(NC(=O)c2ccc([As](O)O)cc2)cc1,34.5%

row,SMILES,growth
1,O[C@H](CN1CC1)[C@@H](O)CN1CC1,88%
2,Cc1cc(C)c(CBr)c(C)c1,100%
3,CCOP1(=O)CC(C)=C(Cl)C(P(=O)(OCC)OCC)C1 (stereo unspecified),107%
4,C=C1[C@@H](C)[C@H]2[C@H](Cc3ccccc3)NC(=O)[C@]23[C@@H](O)/C=C/[C@@](C)(O)C(=O)[C@@H](C)C/C=C/[C@H]3[C@@H]1O,68.4%
5,NC(=O)C(Br)c1ccccc1 (stereo unspecified),96.6%
6,CCC(=O)Nc1ccc(Cl)c(Cl)c1,106%
7,CC[C@H](C)[C@@H]1OC(=O)C(C)(C)[C@H](O)[C@H](Cc2ccccc2)OC(=O)[C@H](C(C)C)OC(=O)[C@@H](NC(=O)c2cccc(NC=O)c2O)[C@@H](C)OC1=O,29%
8,NC(=S)c1cn(C2OC(CO)C(O)C2O)c2ncnc(N)c12 (stereo unspecified),-39.8% (active)
9,Nc1ncnc2n[nH]nc12,43.1%
10,COc1cc(/C=C/[N+](=O)[O-])cc(OC)c1,-24.1% (active)
11,Clc1cccc(NCOOC2(OOCNc3cccc(Cl)c3)CCCCCC2)c1,91.9%
12,Brc1ccc2c(c1)c(-c1nc(-c3c[nH]c4ncccc34)cs1)cn2CCN1CCOCC1,40.1%
13,O=C1C(Cl)=C(N2CCOCC2)C(=O)c2ccccc21,-3.69% (active)
14,CC1=C(CCCNS(C)(=O)=O)C2=C(C)C3(CC3)[C@@](C)(O)C(=O)C2=C1,97%
15,CCN(CCO)C(Cc1ccccc1)c1ccccc1 (stereo unspecified),98.9%
16,CCCCC1(CCC)C(=O)NC(=S)NC1=O,104%
17,CC[C@H](C)[C@H](NC(=O)[C@H]1CCCCN1C)C(=O)N(C)[C@H](CC(=O)c1nc(C(=O)N[C@@H](Cc2ccccc2)C[C@H](C)C(=O)O)cs1)C(C)C,43.2%
